Pf growth 48h – P. falciparum growth inhibition at 48 hours (one generation); P. falciparum luciferase growth in erythrocytes, 48 h; AID 504832; Potency, µM (top dose mostly 28.7 µM), actives largely listed as inhibitors; hit rate 5.9% among 310,000; active = well fitted inhibition curve with a large enough effect; inconclusive = small, poorly fitted or top-dose-only effect, or another doubt; inactive = no such curve, though single readings can be large or run the other way
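Parasite viability was followed by luminescence of a genomically integrated firefly luciferase. Cultures held 0.1% parasitemia at 2% hematocrit (final), incubated under 5% CO2 at 37 C.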
Cycloheximide cs – affects cycloheximide protein synthesis inhibition readout, counter-screen; max response, %; cell reporter, cycloheximide protein synthesis inhibition counterscreen; hit rate 12% among 300,000; in the data active = max response mostly above about 13%, no sharp cut-off; inactive = mostly below about 14%; also: read at 38.3 µM for the half of the compounds with a filed dose
Shiga inhibitor – inhibitors of Shiga toxin in Vero cells. inhibition, % at 38.7 µM. Vero cells, Shiga toxin protein synthesis inhibition reporter. AID 2315. hit rate 9.2% among 290,000; in the data active = inhibition mostly above about 28%, no sharp cut-off; inactive = mostly below about 43%
SARS PLpro yeast – SARS-CoV PLP inhibition in yeast; S. cerevisiae expressing SARS-CoV PLpro, growth rescue; Potency, µM (highest dose often 32.9 µM), usual class: activators; hit rate 0.19% among 330,000; AID 485353; also: nearly all actives have a fitted effect of over 55% in size
NS1 function inh – inhibitors of influenza NS1 protein function; Potency, µM (titrated, usually from 46.1 µM); hit rate 0.4% among 270,000; also: actives are rising curves; nearly all actives have a fitted effect of over 50% in size
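A cell-based growth assay was used: compounds that relieve NS1-induced slow growth of budding yeast raise OD600. Assay medium was yeast nitrogen base with ammonium sulphate and -URA supplement, pH 6.0, with 2% galactose.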
Pf growth 96h – P. falciparum growth inhibition at 96 hours. P. falciparum luciferase reporter growth, 96 h. Potency, µM (doses to about 28.7 µM), most hits filed as inhibitors. hit rate 6.9% among 320,000. AID 504834; active = well fitted inhibition curve with a large enough effect; inconclusive = small, poorly fitted or top-dose-only effect, or another doubt; inactive = no such curve, though single readings can be large or run the other way
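Delayed-death screen, second-generation endpoint: infected erythrocytes, 2% hematocrit, 0.05% parasitemia final; 96 hours at 37 C, 5% CO2; luciferase detection reagent; luminescence decrease equals reduced growth.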
Large screens that a line does not name were inactive. This is a sample that favours compounds with a hit; in the whole collection about 21% have one here. Unless noted, calls follow the shape of the full dose curve.

Cc1cc(-c2ccccc2)nc(-c2ccccc2)c1C	Cycloheximide cs 26
CCn1c(-c2cc(C3CC3)nc3ccccc23)n[nH]c1=S	Pf growth 48h inconclusive, Pf growth 96h inconclusive
COc1ccc(Cc2nnc(-c3cccc(C)c3)o2)cc1OC	Cycloheximide cs 21, Shiga inhibitor 43, SARS PLpro yeast inconclusive
Cc1cc(OCC(=O)OCC(=O)N(C)Cc2ccccc2C)ccc1Cl	Pf growth 48h inconclusive (no result: Cycloheximide cs, Shiga inhibitor, NS1 function inh)
Cc1nc2ccccc2nc1OCc1ccc([N+](=O)[O-])cc1	none
CCCOc1ccc2c(CC)cc(=O)oc2c1C	Cycloheximide cs 11
CCOC(=O)C1CCCN(Cc2cc(=O)oc3cc(C)ccc23)C1 (centres undefined)	Cycloheximide cs 44.1, Shiga inhibitor 68.9
O=C(N/N=C/c1c(O)ccc2ccccc12)c1cccc(C(F)(F)F)c1	Pf growth 48h 3.7µM, SARS PLpro yeast 4µM, Pf growth 96h 2.6µM
C=CCOc1c(Cl)cc(C(=S)N2CCCC2)cc1OCC	none
CCOc1ccccc1C1c2[nH]c3ccccc3c2C[C@H]2C(=O)N(C3CC3)CC(=O)N12 (some centres undefined)	Pf growth 48h inconclusive, Pf growth 96h 9.28µM
CCOC(=O)c1sc(NC(=O)c2ccccc2OCC)nc1C	Cycloheximide cs 36 (no result: NS1 function inh)
COc1ccc(NC(=S)Nc2cc(C)cc(C)n2)cc1OC	Cycloheximide cs 20.7, Pf growth 96h inconclusive
CCCN(CCC)C(=O)c1cc([N+](=O)[O-])cc2c1-c1ccc([N+](=O)[O-])cc1C2=C(C#N)C#N	Pf growth 48h 11.7µM, Pf growth 96h 11.7µM
Cc1ccc(NC(=O)CSc2nnc(Cc3csc(C)n3)o2)cc1	Pf growth 96h inconclusive (no result: Cycloheximide cs, Shiga inhibitor, NS1 function inh)
CCOC(=O)C1CCCN(C(=O)c2ccc(C)cc2O)C1 (centres undefined)	none (no result: Pf growth 48h)
COc1ccc(OC)c(NC(=O)N2CCc3ccccc3C2)c1	none
Cc1ccc(-n2c(=O)c3sccc3n(CC(=O)NC3CCCCC3)c2=O)cc1	Shiga inhibitor 112.1 (no result: NS1 function inh)
Cc1ccc[n+](CC(=O)Nc2cc(C(F)(F)F)ccc2Cl)c1	Pf growth 48h inconclusive, Pf growth 96h inconclusive
O=C(CC1SC(=O)N(c2ccccc2)C1=O)Nc1ccccc1 (centres undefined)	Cycloheximide cs 51, Shiga inhibitor 51 (no result: Pf growth 96h)
Cc1cc(C)c2cc(C#N)c(N3CCCC3)nc2c1	Pf growth 96h 10µM
Fc1cccc(CSc2ccc(-c3ccc4c(c3)OCO4)nn2)c1	none
CC(C)C(OC(=O)c1cc2c(s1)CCCCC2)C(=O)NC(N)=O (centres undefined)	none
Cc1cc(Cl)ccc1NC(=S)N1CCN(C(=O)c2ccco2)CC1	none
Cc1cc(OCC(=O)Nc2ccc(CN3CCCCC3)cc2)ccc1Cl	Pf growth 48h inconclusive
CCOc1ccc2[nH]cc(C(=O)NCCc3ccccc3)c(=O)c2c1	Pf growth 96h inconclusive (no result: Shiga inhibitor)
Cc1ccc(S(=O)(=O)Nc2ccccc2CNc2ccccn2)cc1	Pf growth 48h 13µM, Cycloheximide cs 22, Shiga inhibitor 37, Pf growth 96h 6.6µM
Nc1cc(N)nc(SCc2ccccc2)n1	Cycloheximide cs 41, Shiga inhibitor 53
Oc1ccc(/C=N/Nc2ccc(C(F)(F)F)cn2)c(O)c1	Pf growth 48h inconclusive, Cycloheximide cs 52, Shiga inhibitor 56
CCOC(=O)c1sc(N/N=C/c2cccc(C)c2)nc1C	none
CCOc1ccc(NC(=O)CSc2nnnn2C2CCCC2)cc1	none
Cc1ccc(S(=O)(=O)CC(=O)Nc2cc(C)on2)cc1	Pf growth 48h inconclusive
O=C(CCSc1ccc(Cl)cc1)c1cccs1	Cycloheximide cs 12.0
O=C(NCCCN1CCCC1)c1ccc2c(c1)N(Cc1cccc(Cl)c1)C(=O)c1ccccc1S2=O (centres undefined)	Pf growth 48h 3.3µM
Cc1nn(CC(C)C)c(Cl)c1C(=O)N(C)CC(=O)Nc1c(Cl)cccc1Cl	none
Cc1cc(C)c(NC(=O)Cn2cc3c(n2)CCCC3)c(C)c1	none
COC(=O)C1CCN(Cc2nnc(-c3ccccc3)o2)CC1	Cycloheximide cs 24, Shiga inhibitor 59
CCCC[C@@H](CNC)NC[C@H](NCCCCC1CCCCC1)C(C)C	Pf growth 48h inconclusive, Pf growth 96h 1.7µM
O=C(CCCc1ccccc1)Nc1ccccc1[N+](=O)[O-]	Cycloheximide cs 37, Shiga inhibitor 27
Cc1ccc(OCC(=O)N2CCc3ccccc3C2)c([N+](=O)[O-])n1	none (no result: NS1 function inh)
COc1cc(C=O)ccc1OCCSc1ccc(C)cc1	Cycloheximide cs 39, Shiga inhibitor 46
CC1(C)Cc2cccc(OCC(=O)N3CCN(c4cccc(Cl)c4)CC3)c2O1	Pf growth 48h 4.65µM, Pf growth 96h inconclusive (no result: Cycloheximide cs, Shiga inhibitor, NS1 function inh)
Cc1cc(C)n2cc(CSc3nnnn3-c3ccc(Cl)cc3)nc2n1	none
Cn1nnc(NC(=S)NC(=O)c2cc(Cl)ccc2Cl)n1	Pf growth 48h 8.28µM, Pf growth 96h 4.15µM
Cc1cc2oc3c(c(=O)c2cc1C)C(c1ccc(F)cc1)N(CCCN1CCOCC1)C3=O (centres undefined)	Pf growth 48h 12µM, SARS PLpro yeast inconclusive, Pf growth 96h 10µM
Cc1c(Cl)c(C(=O)N2CCCc3ccccc32)nn1C	Pf growth 48h inconclusive, Shiga inhibitor 47.4
O=C(CSc1nc2ccccc2n1CC(=O)N1CCCCC1)N1CCCCC1	none
CCn1c(NC(=O)/C=C/c2ccc(F)cc2)nc2ccccc21	Pf growth 48h 11.7µM, Pf growth 96h inconclusive
Cc1ccc(NC(=O)c2nnn(-c3ccc4c(c3)OCCO4)c2N)cc1	Cycloheximide cs 37, Shiga inhibitor 112
CCOC(=O)/C=C/[C@H]1CCc2cccc(C)c2O1	none (no result: Cycloheximide cs, Shiga inhibitor, NS1 function inh)
O=C(c1ccccc1)N1CCN(c2ccc([N+](=O)[O-])c(NCC3CCCO3)c2)CC1 (centres undefined)	Pf growth 48h inconclusive
CN1C(=O)/C(=C\c2cc(N=Nc3ccccc3)ccc2O)SC1=S	Pf growth 48h inconclusive, Pf growth 96h inconclusive
O=C(NCc1n[nH]c(=S)n1-c1cccc(Cl)c1)c1ccc(S(=O)(=O)N2CCCCC2)cc1	NS1 function inh inconclusive
CC(=O)c1cc(C#N)c(SCC(=O)OC(C)(C)C)nc1C	Cycloheximide cs 19, Pf growth 96h inconclusive
CCOC(=O)c1cnc(SCC(=O)c2ccc(C)cc2)nc1N	Pf growth 96h inconclusive
C/C(=N\S(=O)(=O)c1ccc(C)cc1)NC(=S)Nc1ccc(C)cc1	Cycloheximide cs 40, Shiga inhibitor 118
O=C(O)c1cccc(-n2sc3ccccc3c2=O)c1	Pf growth 96h inconclusive (no result: Cycloheximide cs, Shiga inhibitor, NS1 function inh)
CC1CCN(S(=O)(=O)c2cccc(C(=O)NCc3cccs3)c2)CC1	none
Cc1ccccc1-c1nnn(CC(=O)Nc2ccc3c(c2)OCO3)n1	none

Bioassay records (PubChem BioAssay)
